Experimental data reported in the supplement of paper PMC9948646.

The molecules below were run on gramicidin D channels in DC22:1PC lipid vesicles (bilayer-modifying potency) (assay: initial Tl+ fluorescence quench rate relative to no-drug control (NormRate, gramicidin monomer-dimer shift) (ratio (fold of control)); higher = stronger bilayer-modifying effect (equilibrium shifted toward conducting dimers), active = 1.5 or more). Conditions: 10 µM; lipid concentration 50 µM; temperature: 25 °C.
Description: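 Stopped-flow fluorescence quench assay: ANTS-loaded DC22:1PC large unilamellar vesicles doped with gramicidin D (1:2000), 50 µM lipid, equilibrated 10 min with 10 µM drug (0.1% DMSO), mixed with Tl+ quench buffer at 25°C. Initial quench rate (Tl+ influx) was fitted with a modified stretched exponential and normalised to the no-drug control rate (NormRate); duplicates from two independent LUV preparations (triplicates for 7 drugs).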
`CC1=Nc2ccc(Cl)cc2[C@](O)(c2ccc(C)cc2)N1CCN1CCCCC1` was tested, and the “initial Tl+ fluorescence quench rate” value was 1.66 (active).
For `Nc1cccnc1Nc1ccc(Cl)cc1`, the “initial Tl+ fluorescence quench rate” value was 1.05 (inactive).
`O=C(NC1CC1)c1ccc(CSCc2ccccc2Cl)o1` was tested, and the “initial Tl+ fluorescence quench rate” value was 1.35 (inactive).
For `CCCCOC(=O)Nc1cc2nc(C3CCCCC3)[nH]c2cc1N1CCCC1`, the “initial Tl+ fluorescence quench rate” value was 1.33 (inactive).
With `C[C@@H](Oc1ccccc1)C(=O)Nc1nc(-c2ccccn2)cs1` the “initial Tl+ fluorescence quench rate” value was 1.29 (inactive).
`Cc1[nH]c2cc(F)cc(F)c2c(=O)c1-c1ccc(Oc2ccc(OC(F)(F)F)cc2)cc1` was tested, and the “initial Tl+ fluorescence quench rate” value was 1.11 (inactive).
With `[H]/N=C(\N)c1ccc(OCCCCCOc2ccc(/C(N)=N\[H])cc2)cc1` the “initial Tl+ fluorescence quench rate” value was 1.02 (inactive).
For `Cc1ccc2[nH]c([C@H]3CCCNC3)c(-c3ccncc3)c2c1`, the “initial Tl+ fluorescence quench rate” value was 1.42 (inactive).
For `CC(=O)Oc1ccccc1C(=O)Nc1ncc([N+](=O)[O-])s1`, the “initial Tl+ fluorescence quench rate” value was 1.05 (inactive).
For `c1ccc(Oc2ccc(-c3cc(N4CCNCC4)[nH]n3)cc2)cc1`, the “initial Tl+ fluorescence quench rate” value was 1.44 (inactive).
`CCCn1c(CNc2ccccc2O)nc2ccccc21` was tested, and the “initial Tl+ fluorescence quench rate” value was 1.05 (inactive).
For `Cn1ccnc1CNCCS(=O)(=O)c1cccc(Nc2ccc(-c3cccc(F)c3)cn2)c1`, the “initial Tl+ fluorescence quench rate” value was 2.38 (active).
`O=C(Nc1ccnc(-c2cccnc2)n1)c1cc(C(F)(F)F)cc(C(F)(F)F)c1` was tested, and the “initial Tl+ fluorescence quench rate” value was 1.2 (inactive).
With `C[C@@H](c1cc(Cl)cc(Cl)c1)N(C)c1ncc2c(N)nc(N)nc2n1` the “initial Tl+ fluorescence quench rate” value was 2.71 (active).
`Nc1nc2ccc(-c3cncc(Oc4ccc(F)cc4)c3)cc2[nH]1` was tested, and the “initial Tl+ fluorescence quench rate” value was 1.85 (active).
For `CCc1ccc(S(=O)(=O)Nc2cc(CN3CCN(CCC(C)C)CC3)ccc2C)cc1`, the “initial Tl+ fluorescence quench rate” value was 1.29 (inactive).
In the case of `COc1ccc(C2=NN(C3CCCCCC3)C(=O)C2(C)C)cc1OCCCCOc1ccc(-c2nn[nH]n2)cc1`, the “initial Tl+ fluorescence quench rate” value is reported as 9.05 (active).
`CC(C)(C)OC(=O)N1CCC(Cn2nc(-c3cnc4ccccc4c3)c3c(N)ncnc32)CC1` was tested, and the “initial Tl+ fluorescence quench rate” value was 1.57 (active).
For `[H]/N=C(\N)N[C@H]1[C@@H](O)[C@@H](O)[C@H](O[C@H]2O[C@H](C)[C@](O)(C=O)[C@H]2O[C@H]2O[C@@H](CO)[C@@H](O)[C@@H](O)[C@@H]2NC)[C@@H](N/C(N)=N/[H])[C@H]1O`, the “initial Tl+ fluorescence quench rate” value was 1.05 (inactive).
For `O=C(N[C@H]1CCN(c2ccnc3ccccc23)C1)c1cccc(C(F)(F)F)c1`, the “initial Tl+ fluorescence quench rate” value was 1.27 (inactive).
For `O=C(COc1cccc(F)c1)Nc1nc(-c2ccccn2)cs1`, the “initial Tl+ fluorescence quench rate” value was 1.16 (inactive).
In the case of `CN1CCN(c2nccc3[nH]c(-c4cccc(F)c4)cc23)CC1`, the “initial Tl+ fluorescence quench rate” value is reported as 1.1 (inactive).
In the case of `[H]/N=C(\Nc1ccc(Cl)cc1)Nc1nc(C)cc(NCCc2ccccc2)n1`, the “initial Tl+ fluorescence quench rate” value is reported as 3.21 (active).
`Cc1nn2c(=O)c3c([nH]c2c1-c1ccc(Cl)cc1)CCCC3` was tested, and the “initial Tl+ fluorescence quench rate” value was 1.13 (inactive).
In the case of `COC(=O)C1=C(C)NC(C)=C(C(=O)OC(C)C)[C@@H]1c1cccc2nonc12`, the “initial Tl+ fluorescence quench rate” value is reported as 1.33 (inactive).
`c1coc(CNc2nc(N3CCCCC3)nc3ccccc23)c1` was tested, and the “initial Tl+ fluorescence quench rate” value was 1.02 (inactive).
`CC(C)(C)n1nc(-c2ccccc2)c2c(N)ncnc21` was tested, and the “initial Tl+ fluorescence quench rate” value was 1.03 (inactive).
`CC(=O)N(CCN(C(=O)c1ccc(F)cc1)c1ccccc1)c1ccccc1` was tested, and the “initial Tl+ fluorescence quench rate” value was 1.14 (inactive).
`O=C(N[C@H](Cc1ccccc1)C(=O)Nc1ccccc1N1CCOCC1)c1cccs1` was tested, and the “initial Tl+ fluorescence quench rate” value was 1.21 (inactive).
`O=C(Nc1ccc(F)c(-c2nc3cc(-c4ccccc4)cnc3[nH]2)c1)N1CCCC1` was tested, and the “initial Tl+ fluorescence quench rate” value was 1.72 (active).
`COC[C@H](C)NC(=O)CSc1ncnc2sc(-c3ccccc3)cc12` was tested, and the “initial Tl+ fluorescence quench rate” value was 1.33 (inactive).
`COc1ccc(C2=NN(C3CCCCCC3)C(=O)C2(C)C)cc1OCc1ccccn1` was tested, and the “initial Tl+ fluorescence quench rate” value was 1.8 (active).
`COc1cccn2c(C(=O)N3CCCCC3)c(C(F)(F)F)nc12` was tested, and the “initial Tl+ fluorescence quench rate” value was 1.08 (inactive).
For `CCc1ccc([C@@H](NCc2nc(N)nc(N(C)C)n2)C(C)C)cc1`, the “initial Tl+ fluorescence quench rate” value was 1.08 (inactive).
In the case of `NCCN(C(=O)c1ccc(Cl)cc1Cl)c1ccc(OCc2ccc(Cl)cc2)cc1`, the “initial Tl+ fluorescence quench rate” value is reported as 5.93 (active).
With `c1ccc(-c2[nH]c3ccccc3c2[C@H](c2ccccn2)N2CCCC2)cc1` the “initial Tl+ fluorescence quench rate” value was 1.06 (inactive).
In the case of `CCOc1ccc2cc(-c3nn(CC4CCN(C)CC4)c4ncnc(N)c34)ccc2c1`, the “initial Tl+ fluorescence quench rate” value is reported as 1.16 (inactive).
With `O=C(Nc1ccc(C(F)(F)F)c(C(F)(F)F)c1)c1cc(Cl)ccc1O` the “initial Tl+ fluorescence quench rate” value was 2.9 (active).
`O=C(Nc1cccc(-c2ccc(NCCCN3CCCC3)nc2)c1)c1ccccc1` was tested, and the “initial Tl+ fluorescence quench rate” value was 1.2 (inactive).
In the case of `Cc1cc(Nc2ccc(C(F)(F)F)cc2)n2ccnc2n1`, the “initial Tl+ fluorescence quench rate” value is reported as 1.05 (inactive).
